Source: PubChem
D2 antagonist: HTS Assay for Allosteric Antagonists of the Human D2 Dopamine Receptor: Primary Screen for Antagonists | HEK293 TREx D2 cells, calcium flux, dopamine EC80 | inhibition, % at 10 µM | 340,000 tested, 2% active | AID 485344, 2010; in the data active = inhibition above about 30%; inactive = below that, where a call was filed; note: 0% is about no effect
Target sequence (P14416 whole entry, looked up): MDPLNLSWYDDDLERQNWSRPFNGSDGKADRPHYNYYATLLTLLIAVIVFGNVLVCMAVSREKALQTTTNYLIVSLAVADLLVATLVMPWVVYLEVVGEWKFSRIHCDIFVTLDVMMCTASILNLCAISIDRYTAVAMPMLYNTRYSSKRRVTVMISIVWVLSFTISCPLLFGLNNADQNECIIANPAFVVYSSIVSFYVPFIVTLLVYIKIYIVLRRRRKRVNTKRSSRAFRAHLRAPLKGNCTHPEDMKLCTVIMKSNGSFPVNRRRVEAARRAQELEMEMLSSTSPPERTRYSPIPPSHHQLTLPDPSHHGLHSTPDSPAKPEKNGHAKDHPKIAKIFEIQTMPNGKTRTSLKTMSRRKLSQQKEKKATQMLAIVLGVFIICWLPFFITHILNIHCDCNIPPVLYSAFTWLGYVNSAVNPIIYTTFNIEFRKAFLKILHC
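Tetracycline-induced HEK293 T-REx cells expressing D2 force-coupled to calcium signalling were dye-loaded, exposed to compound for 180 s, then challenged with an EC80 of dopamine; calcium flux was followed kinetically for a further 180 s.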
D2 ag-1: Beta-Arrestin HTS for Positive Allosteric Modulators of the Human D2 Dopamine Receptor: Agonists; D(2) dopamine receptor (Homo sapiens), P14416; DiscoveRx PathHunter D2 beta-arrestin, luminescence, 90 min; 100% = 57 uM dopamine signal; activation, % (concentration not given with the values); 360,000 tested, 0.084% active; AID 624465, 2012; in the data active = activation above about 40%
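DiscoveRx PathHunter D2 beta-arrestin cells (2,100/well) attached overnight, then compound-stimulated 90 min at 37 C in HBSS/10 mM HEPES/0.1% Tween-20 buffer; beta-galactosidase complementation read by luminescence after 1 h at ambient temperature. Dopamine 57 uM final (EC100) as control.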
D2 PAM-1: HTS Assay for Positive Allosteric Modulators of the Human D2 Dopamine Receptor: Primary Screen for Potentiators; D(2) dopamine receptor (Homo sapiens), P14416; HEK293 T-REx D2, calcium flux, EC20 dopamine potentiation; potentiation, % at 10 µM; 340,000 tested, 0.34% active;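 active = potentiation over 3 SD above the plate norm, cut at about 30% in these data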; note: 0% is about no effect
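Potentiation of an EC20 dopamine calcium response is measured in a force-coupled, tetracycline-inducible Hek293 Trex D2 line. Compound-only kinetic reads over 180 s flag agonists before dopamine addition.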
D2 PAM-2: Beta-Arrestin HTS for Positive Allosteric Modulators of the Human D2 Dopamine Receptor: Potentiators. D(2) dopamine receptor (Homo sapiens), P14416. DiscoveRx D2 beta-arrestin cells, luminescence, 90 min; 100% = 57 uM dopamine signal. potentiation, % (no concentration beside the values). 360,000 tested, 0.23% active; in the data active = potentiation above about 50%
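PathHunter beta-arrestin assay in DiscoveRx D2 cells. Compounds were added with an EC20 of dopamine (50 nM final) for 90 min at 37 deg C. Luminescence was read 1 h after detection reagent, with 57 uM dopamine as the EC100 control.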
D2 ag-2: HTS Assay for Allosteric Agonists of the Human D2 Dopamine Receptor: Primary Screen for Agonists. D(2) dopamine receptor (Homo sapiens), P14416. HEK293 T-REx D2 cells, calcium flux agonist mode. activation, % at 2 µM. 340,000 tested, 0.53% active;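 active = activation over 3 SD above normal in the single-dose calcium agonist read, cut at about 30% in these data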; note: 0% is about no effect
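Agonism scored from kinetic calcium signal (1 read/sec, 180 s) following compound pin transfer, after a 10 s baseline. Cells: HEK293 Trex line expressing inducible D2 receptor coupled to calcium, dye-loaded after overnight culture at 30 C.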
The depositor's hits bear a star; ? = inconclusive; nt = no result shown. Only some compounds are listed: those with a hit (about 2.4% of all), similar ones and a draw of the others.

SMILES	D2 antagonist	D2 ag-1	D2 PAM-1	D2 PAM-2	D2 ag-2
CCCCN1/C(=C/c2ccc3ccccc3[n+]2CC)Sc2ccccc21	16	2	-4	-5	14
COc1cccc(OC)c1OCCCN1CCC(Cc2ccccc2)CC1	89*	6	-27	-25	23
COc1ccc(NC(=O)COc2ccc(C(=O)NC3CCCc4ccccc43)cc2OC)cc1 (stereo not given)	-2	-1	36*	3	-2
CC(C)(C)OC(=O)N1CCC(c2c(C(=O)N3CCN(c4ccccn4)CC3)cnn2-c2ccccc2Cl)CC1	nt	nt	-2	nt	0
CCOCCCNC(=O)c1cc(C)nn1-c1ccccc1	36*	-6	6	-5	1
Cc1ccc(OCCC(=O)OCC(=O)N2CCN(S(=O)(=O)c3ccc(C)cc3C)CC2)cc1	-13	2	17	9	0
Nc1cc(S(=O)(=O)N2CCCCC2)ccc1N1CCOCC1	32*	0	-3	4	3
CCc1ccc(CNC(=O)c2ccc(NC(=O)N3CC(C)Sc4ccccc43)cc2)cc1 (stereo not given)	nt	nt	6	nt	0
COc1cccc(C(=O)O/N=C(\N)c2ccc([N+](=O)[O-])cc2)c1	-7	?	1	136*	0
C1CNCCNCCCNCCNC1	46*	nt	-1	nt	-1
CCN(CC)CCOC(=O)c1ccc(NC(=O)CCCN2C(=O)/C(=C\c3cccs3)SC2=S)cc1	68*	-4	-27	-56	1
CCOC(=O)C1C(=O)Nc2nc(C)nn2C1c1ccccc1 (stereo not given)	42*	-2	5	-13	1
COc1ccc(NC(=O)CN2C(=O)c3ccccc3S2(=O)=O)cc1OC	-14	0	33*	2	0
CCC(C(=O)OCC(=O)Nc1c(C)nn(-c2ccccc2)c1C)c1ccccc1 (stereo not given)	18	0	3	4	0
CCOc1ccc(C(CC(=O)O)NC(=O)C(CC)c2ccccc2)cc1 (stereo not given)	35*	4	-6	-4	1
CS(=O)(=O)N1CCc2cc(C(=O)O)ccc21	0	-1	31*	1	-1
CN1/C(=C\C=C(/C#N)C(=O)Nc2ccccc2F)C(C)(C)c2ccccc21	4	-4	-5	-3	62*
CCN(CC)c1ccc2cc(C(C)=O)c(=O)oc2c1	-29	-4	11	-19	35*
Cc1sc2ncnc(NCC3(N4CCOCC4)CCCCC3)c2c1C	2	-2	30*	-3	1
COC(=O)CCC(=O)OC1(C)C(=O)C=C2C=C(C3CC3)N(CC3CC3)C=C2C1=O (stereo not given)	17	7	-13	18	4
O=C(O)C1C2CCC(C2)C1C(=O)NCCc1ccccc1 (stereo not given)	10	-1	-13	-1	36*
Cn1cccc1/C=N/N1CCN(c2ccccn2)CC1	25	4	-8	-3	31*
CCN(CCCNC(=O)c1ccc(Sc2ccc(Cl)cc2)c(NC(C)=O)c1)c1cccc(C)c1	nt	nt	-1	nt	0
Cn1c(C(=O)NCCCN2CCc3ccccc3C2)cc2c(=O)n(C)c3ccccc3c21	81*	-2	-28	-12	0
COc1cc(C2CC(=O)Nc3c2c(=O)[nH]c2ncnn32)ccc1O (stereo not given)	nt	nt	14	nt	-1
SMILES	D2 antagonist	D2 ag-1	D2 PAM-1	D2 PAM-2	D2 ag-2
Cc1ccc(Cl)cc1N1CCN(C(=O)c2cc3c(-c4ccccc4F)nn(C)c3s2)CC1	nt	nt	22	nt	1
COc1ccc(-c2[nH]ncc2CN2CCCC(C(=O)c3ccc(OC)cc3OC)C2)cc1 (stereo not given)	1	-4	-15	-15	0
C/C=C/C=C\C(=O)Nc1cccc(C2=NOC3(C2)C[C@H](C(N)=O)N(C(=O)CC#N)C3)c1 (stereo not given in full)	33*	-6	-3	-4	0
COc1ccccc1-c1oc2ccccc2c1C#CC(C)(C)O	52*	-2	-18	-7	0
Cc1ccc(-c2nnc(Nc3ccc(O)cc3)c3ccccc23)cc1S(=O)(=O)NCC1CCCO1 (stereo not given)	nt	nt	-1	nt	nt
CCc1ccc(NC(=S)NC2CC3CCCC(C2)N3Cc2ccccc2)cc1 (stereo not given)	40*	-2	8	-21	0
COc1ccc(C(=O)Nc2ccccc2SCc2cc(=O)n3nc(C)sc3n2)cc1OC	1	2	-2	-6	0
O=C(NC1CCN(Cc2ccccc2)CC1)c1ccccc1Cl	9	-4	-19	-65	-1
O=C(COC(=O)CNC(=O)c1ccccc1)Nc1ccc(F)c([N+](=O)[O-])c1	34*	-3	8	-6	0
COc1ccc(/C(N)=N/OC(=O)c2cccc([N+](=O)[O-])c2C)cc1	-5	3	-10	4	1
Brc1ccccc1OCCCCCN1CCOCC1	36*	1	-15	-25	0
O=C(Nc1ccccc1C(=O)NC1CC1)c1ccc([N+](=O)[O-])o1	-3	?	16	59*	0
O=C(CCN1CCOCC1)NNC(=O)c1ccc([N+](=O)[O-])cc1[N+](=O)[O-]	nt	6	nt	59*	nt
CCOc1ccc(S(=O)(=O)NCCc2csc3nc(-c4ccc(F)cc4)nn23)cc1	nt	nt	-7	nt	1
Cc1ccc(NC(=O)Nc2nnc(N3CCCC3)s2)c(C)c1	nt	nt	-3	nt	1
CCOC(=O)c1nc(Nc2ccc(C(=O)OCC(C)C)cc2)c2ccccc2n1	nt	nt	-3	nt	-1
Fc1ccccc1-c1nc(N2CCN(c3cccc(Cl)c3)CC2)c2ccccc2n1	nt	nt	-2	nt	1
COc1ccc(/C(O)=C2/C(=O)C(=O)N(c3ccccn3)C2c2ccc(OC)c(OC)c2)cc1 (stereo not given)	3	-6	-1	-6	0
COc1ccc(S(=O)(=O)Nc2ccc3c(c2)n(C)c(=O)n3C)cc1F	-3	4	0	-4	-1
CNc1snc(C)c1C(=O)OCC(=O)N(C)Cc1ccccc1	35*	?	-7	3	0
COc1cccc(CN2CCc3nc(Nc4ccc5c(c4)OCCO5)ncc3C2)c1OC	nt	nt	7	nt	nt
COCCCN1C(=O)C(O)=C(C(C)=O)C1c1cccc(F)c1 (stereo not given)	37*	-4	-4	-13	1
O=C(c1ccc2c(c1)[nH]c(=S)n1c3ccccc3nc21)N1CCN(c2ncccn2)CC1	-28	-4	15	-5	-2
Cc1cc2nc(CCN(C(=S)NCC(C)C)C3CCCC3)[nH]c2cc1C	13	1	-13	-24	1
C=CCc1ccc(OCCCCN2CC(C)CC(C)C2)c(OC)c1 (stereo not given)	39*	-5	-16	-6	0
O=C(CN1CCOCC1)N1CCN(c2ccc([N+](=O)[O-])cc2)CC1	83*	-6	-14	-10	0
COc1cc(NC(=O)NCC2CCN(Cc3ccccc3Cl)CC2)cc(OC)c1OC	9	3	-8	-15	1
